Compound activity from PubChem.
The list is not random: actives were taken first. Their share in the collection is about 2.3%.
ERp5 inh = blocks human ERp5 reductase activity on insulin; AID 651711; 0.05% of 350,000 active; inhibition, % at 9.99 µM; ERp5 insulin aggregation, absorbance 650 nm, 90 min;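 active = mean replicate inhibition above about 25%, with every replicate also reaching it, limit read from the data, passing the limit was not always enough; inconclusive = only one of those two criteria met; inactive = neither criterion met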
Rtt109 Vps75 = inhibitors of Candida albicans Rtt109/Vps75 histone acetyltransferase | purified Rtt109/Vps75, ThioGlo CoA-SH fluorescence, 4 h | AID 540336 | inhibition, % at 34.9 µM | 0.16% of 330,000 active;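 active = inhibition of at least 50% in every replicate; inconclusive = best replicate reaches 50% inhibition but some replicates fall short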
SIRT5 block = inhibitors of human sirtuin-5 desuccinylase; Q9NXA8; Purified SirT5, succinyl-peptide AMC, trypsin-coupled fluorescence; inhibition, % at 15 µM; 1.1% of 330,000 active; in the data active = inhibition above about 15%; inconclusive = no clear call, values can overlap the other calls
DENV2 CPE rescue = inhibitors of DENV2 cytopathic effect; DENV2-infected cells, cytopathic effect rescue, plate reader; CPE inhibition, % at 9.99 µM; 1.7% of 350,000 active; in the data active = CPE inhibition above about 20%, passing the limit was not always enough; inconclusive = no clear call, values can overlap the other calls; tested in BHK-21 cells;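 also: 0% = median of neutral control wells and 100% = median of positive control wells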
PDI inh = blocks human protein disulfide isomerase activity; P07237; PDI insulin aggregation turbidity, A650, 90 min; inhibition, % at 10 µM; 0.052% of 350,000 active;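 active = mean inhibition across replicates of 30% or more, whatever share of single replicates reach that level; inconclusive = mean inhibition below 30% while every single replicate reaches 30%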
Target sequence (P07237 whole entry, looked up): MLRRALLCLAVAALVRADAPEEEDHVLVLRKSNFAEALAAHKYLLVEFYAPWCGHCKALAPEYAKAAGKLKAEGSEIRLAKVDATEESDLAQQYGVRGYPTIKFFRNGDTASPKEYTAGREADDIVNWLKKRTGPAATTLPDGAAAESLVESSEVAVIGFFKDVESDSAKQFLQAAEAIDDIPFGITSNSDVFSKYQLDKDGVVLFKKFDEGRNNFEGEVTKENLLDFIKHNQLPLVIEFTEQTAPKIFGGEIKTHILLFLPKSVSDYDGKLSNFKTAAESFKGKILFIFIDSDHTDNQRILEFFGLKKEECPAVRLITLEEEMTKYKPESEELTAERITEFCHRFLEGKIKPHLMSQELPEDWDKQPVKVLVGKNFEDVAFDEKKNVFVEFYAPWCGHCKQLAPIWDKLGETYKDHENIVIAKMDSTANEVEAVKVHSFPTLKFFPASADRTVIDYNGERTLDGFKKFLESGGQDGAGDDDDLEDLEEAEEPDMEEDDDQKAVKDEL
Active calls of the source: *; ? = inconclusive; . = no result shown; ! = not active in a repeat.

SMILES	ERp5 inh	Rtt109 Vps75	SIRT5 block	DENV2 CPE rescue	PDI inh
C[C@@H]1CCCCO[C@H](CN(C)C(=O)CCCN(C)C)[C@H](C)CN([C@@H](C)CO)C(=O)c2cc(NS(=O)(=O)c3cccs3)ccc2O1	1	.	-2	-12	.
CO[C@H]1CN(C)C(=O)c2ccc(NC(=O)Nc3cc(F)ccc3F)cc2OC[C@H](C)NC[C@@H]1C	.	.	0	-1	.
C[C@@H]1CCCCO[C@@H](CN(C)C(=O)NC2CCCCC2)[C@@H](C)CN([C@@H](C)CO)C(=O)c2cc(NS(=O)(=O)c3ccc(F)cc3)ccc2O1	3	.	2	5	.
Cc1cccc(S(=O)(=O)N2CC[C@@H]3[C@@H](CO)N(C)c4ccc(-c5ccccc5F)cc4[C@@H]32)c1	-8	.	7	35*	.
C[C@H]1CN([C@@H](C)CO)C(=O)Cc2cc(NC(=O)Nc3cccc4ccccc34)ccc2O[C@H]1CN(C)Cc1ccc(Cl)c(Cl)c1	-7	.	15*	10	.
CCCC#Cc1ccc2c(c1)O[C@H](CN(C)C(=O)c1ccccc1F)[C@H](C)CN([C@H](C)CO)S2(=O)=O	-3	.	18*	2	.
CO[C@@H]1CN(C)C(=O)c2ccc(NC(=O)CC(F)(F)F)cc2OC[C@H](C)N(S(=O)(=O)c2cn(C)cn2)C[C@H]1C	.	.	3	-6	.
Cc1ccc(S(=O)(=O)N(C)C[C@@H]2OCCCC[C@@H](C)Oc3ccc(NS(=O)(=O)c4ccc(F)cc4)cc3C(=O)N([C@@H](C)CO)C[C@H]2C)cc1	-3	.	20*	9	.
Cc1cc(Cl)nc(Cl)c1C(=O)N1CCOCC1	1	8	22*	-1	2
Nc1nnc(SCC(=O)Nc2cccc(Cl)c2)s1	-1	-10	-2	50*	-1
CCCC#Cc1cnc2c(c1)C(=O)N([C@@H](C)CO)C[C@@H](C)[C@H](CN(C)C(=O)c1ccc3c(c1)OCO3)O2	1	.	4	83*	.
COc1cccc(NC(=O)CN(C)C(=O)CCSc2ccc(C)cc2)c1	0	5	-1	-7	-3
O=C1CSCN1c1ccccc1	1	.	0	9	.
CCC(=O)N1[C@H](CO)[C@H](c2ccc(-c3cccc(OC)c3)cc2)[C@H]1CNC(C)=O	-1	.	-1	-7	.
O=C(NC[C@@H]1N[C@@H](CO)[C@H]1c1ccc(C2=CCCCC2)cc1)c1ccccc1	.	.	.	-30	.
Cc1ncc(CN2CCC(CO)(CCOc3ccccc3)CC2)s1	-1	3	-3	-1	7
COc1ccc2c3c(n(C)c2c1)[C@H](CO)N(Cc1ccccc1Cl)CC31CCN(C(=O)CC2CC2)CC1	10	.	4	31*	.
O=C(/C=C/c1ccccc1)NCCc1ccc2c(c1)OCCO2	1	2	0	59*	1
O=C(Nc1ccn(CC(=O)N2CCN(c3ccccn3)CC2)c(=O)n1)OCc1ccccc1	-2	-2	.	119*	-4
O=C(C[C@@H]1C=C[C@H](NC(=O)Cc2ccccn2)[C@@H](CO)O1)NCCCN1CCOCC1	-2	.	2	-4	.
COc1ccc2c3c([nH]c2c1)[C@@H](CO)N(Cc1ccccc1F)CC31CN(C)C1	.	.	.	-4	.
C[C@H]1CN([C@@H](C)CO)C(=O)c2cc(NC(=O)Nc3ccccc3)ccc2O[C@@H]1CN(C)Cc1ccc(C(F)(F)F)cc1	1	.	2	2	.
CCC(=O)Nc1ccc2c(c1)OC[C@H](C)NC[C@H](C)[C@H](OC)CN(C)C2=O	-4	.	-1	21*	.
COc1ccc(OC)c(S(=O)(=O)N/N=C\c2c[nH]c3ccccc23)c1	4	3	0	37*	11
COC(=O)COc1cc(Cl)c(C=O)cc1OC	-4	9	0	-5	7
SMILES	ERp5 inh	Rtt109 Vps75	SIRT5 block	DENV2 CPE rescue	PDI inh
COc1ccc(-c2ccc(=O)[nH]n2)cc1	3	6	-2	4	2
Cc1cc(OCC(O)CNC(C)(C)C)ccc1Cl (stereo not given)	-6	-7	21*	-5	2
Cc1cccc(Oc2ccc(NS(=O)(=O)c3ccc(C)c(C(=O)O)c3)cc2)c1	26*	12	-4	4	6
Oc1ccc(Cl)cc1CNCc1ccc(F)cc1	6	2	.	23*	-1
Cc1ccc(C(=O)OCC(=O)NC(=O)c2cccn2C)cc1	4	7	2	13	2
C[C@@H]1CN([C@H](C)CO)C(=O)c2cc(NC(=O)Nc3ccc(C(F)(F)F)cc3)ccc2O[C@@H]1CN(C)Cc1ccccc1	-8	.	-3	83*	.
COCC(=O)N1CCCCN2[C@@H](CO)[C@@H](c3ccc(-c4ccccc4)cc3)[C@@H]2C1	2	.	-3	-1	.
COc1ccc2nc3n(c(=O)c2c1)-c1ccccc1C(=O)NC3Cc1ccccc1 (stereo not given)	-3	.	.	89*	.
C[C@H]1CN([C@@H](C)CO)C(=O)c2cc(NS(C)(=O)=O)ccc2O[C@H]1CN(C)C(=O)Nc1ccc2c(c1)OCO2	-4	.	-1	-2	.
COc1ccc(OC(=O)N(C)C[C@@H]2OCc3cn(nn3)CCCC(=O)N([C@H](C)CO)C[C@H]2C)cc1	1	.	1	18	.
CCOc1c2ccc(C(=O)NCc3ccc4c(c3)OCO4)cc2nn1CC	4	3	-12	32*	-1
C[C@@H]1CN([C@@H](C)CO)C(=O)c2cccc(NS(=O)(=O)c3cccs3)c2O[C@H]1CN(C)S(=O)(=O)c1ccccc1	-2	.	-3	9	.
COc1cccc(S(=O)(=O)Nc2ccc3c(c2)C(=O)N(C)C[C@@H](OC)[C@H](C)CN[C@@H](C)CO3)c1	9	.	-1	-4	.
O=C(O)CSCC(=O)Nc1cc(C(F)(F)F)ccc1Cl	.	66*	.	.	7
COc1cc2c(cc1OC)C(c1c(Cl)cccc1Cl)NC(=O)C2 (stereo not given)	19	-9	26*	-2	-3
COc1ccc(SC[C@H](C)CN2CC[C@H](NC(=O)OCc3ccccc3)CCC2=O)cc1	-4	0	-3	-1	-2
Cc1noc(C)c1S(=O)(=O)Nc1ccc2c(c1)CC(=O)N([C@@H](C)CO)C[C@H](C)[C@H](CN(C)Cc1ccc(C(=O)Nc3ccccc3N)cc1)O2	-4	.	-2	61*	.
C[C@@H]1CN([C@H](C)CO)C(=O)c2cc(NC(=O)Cc3cn(C)c4ccccc34)ccc2O[C@H]1CN(C)S(=O)(=O)c1ccc(Cl)cc1	-6	.	2	2	.
O=C(Nc1nc2ccccc2s1)c1ccc([N+](=O)[O-])o1	2	3	2	-1	-74
Cc1noc(C)c1S(=O)(=O)N(C)C[C@@H]1OCCCC[C@@H](C)Oc2ccc(NC(=O)Nc3ccccc3)cc2C(=O)N([C@@H](C)CO)C[C@H]1C	4	.	6	-6	.
